According to PubChem BioAssay AID602144 (Vanderbilt Specialized Chemistry Center, 2011):
Values without a mark were called inactive. Active and inactive are the calls of the source. Cut-off read from the data, not from the text of the source: active = remaining activity below about 50%; inactive = the rest.

molecular target: Phospholipase D1 (Homo sapiens) (UniProt Q13393); experiment: PLD1 inhibitors in cells, Calu-1 cells, single concentration (AID 602144); conditions: cellular PLD1 activity, stronger effect = lower value;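 note: tested at 200 nM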
Sequence (Q13393 whole entry, looked up): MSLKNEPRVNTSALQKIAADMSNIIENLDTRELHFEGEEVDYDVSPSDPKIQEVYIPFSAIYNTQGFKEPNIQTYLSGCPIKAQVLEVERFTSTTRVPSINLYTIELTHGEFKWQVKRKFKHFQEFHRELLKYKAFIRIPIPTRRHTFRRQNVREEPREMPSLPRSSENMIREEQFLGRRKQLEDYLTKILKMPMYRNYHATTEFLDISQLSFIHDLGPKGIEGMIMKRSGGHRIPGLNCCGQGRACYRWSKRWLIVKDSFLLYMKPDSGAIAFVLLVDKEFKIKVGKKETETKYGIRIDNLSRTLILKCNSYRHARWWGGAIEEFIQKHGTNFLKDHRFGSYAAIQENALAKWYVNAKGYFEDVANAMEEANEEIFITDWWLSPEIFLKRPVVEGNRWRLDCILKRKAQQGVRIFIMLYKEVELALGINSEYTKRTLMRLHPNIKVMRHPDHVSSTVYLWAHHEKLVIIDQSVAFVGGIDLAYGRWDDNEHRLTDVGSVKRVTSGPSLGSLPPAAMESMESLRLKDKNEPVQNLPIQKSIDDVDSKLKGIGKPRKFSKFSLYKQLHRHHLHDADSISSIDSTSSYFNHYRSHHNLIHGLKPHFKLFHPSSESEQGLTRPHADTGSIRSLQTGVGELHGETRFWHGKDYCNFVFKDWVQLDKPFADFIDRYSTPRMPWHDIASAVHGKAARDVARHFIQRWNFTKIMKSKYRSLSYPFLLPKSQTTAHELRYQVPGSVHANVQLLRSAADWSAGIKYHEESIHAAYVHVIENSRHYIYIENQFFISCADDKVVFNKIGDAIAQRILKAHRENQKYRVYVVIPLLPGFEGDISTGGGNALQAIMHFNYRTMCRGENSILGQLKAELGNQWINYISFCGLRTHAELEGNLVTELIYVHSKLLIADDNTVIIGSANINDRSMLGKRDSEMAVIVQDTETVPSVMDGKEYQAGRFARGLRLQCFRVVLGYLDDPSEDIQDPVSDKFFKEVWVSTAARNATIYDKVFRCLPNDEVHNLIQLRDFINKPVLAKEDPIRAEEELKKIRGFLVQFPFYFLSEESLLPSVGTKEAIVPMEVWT
Sequence (Q13393 whole entry, looked up): as above

How did the remaining activity turn out when `C[C@@H](CN1CCC2(CCc3ccccc32)CC1)NC(=O)c1cnc2ccccc2c1` was run?
The remaining activity was 129%.

Which remaining activity does the source give for `C[C@@H](CN1CCC(n2c(=O)[nH]c3cc(I)ccc32)CC1)NC(=O)c1ccc2ccccc2c1` here?
Its remaining activity is 20.1% (active).

With `O=C(NCCN1CCC(n2c(=O)[nH]c3ccc(F)cc32)CC1)c1cccc2c1C(=O)c1ccccc1-2` as the compound, how does the remaining activity read?
Its remaining activity is 0% (active).

Which remaining activity does the source give for `O=C1c2ccccc2C(=O)N1CCN1CCC(n2c(=O)[nH]c3cc(Cl)ccc32)CC1` here?
The remaining activity was 107%.

Which remaining activity does the source give for `Cn1c(=O)n(C2CCN(CCNC(=O)[C@H]3C[C@@H]3c3ccccc3)CC2)c2ccccc21` here?
The remaining activity was 76.2%.

For `O=C(NCCN1CC=C(n2c(=O)[nH]c3ccccc32)CC1)C1CC1c1ccccc1` (configuration not stated), which remaining activity is on record?
Its remaining activity is 0% (active).

For `O=C(NCCN1CCN(c2ncccn2)CC1)c1ccc(Cl)cc1`, which remaining activity is on record?
Its remaining activity is 80.9%.

`COc1cccc(N2CCN(CCNC(=O)c3ccc(Cl)cc3)CC2)c1` was tested. Which remaining activity did it give?
Its remaining activity is 96.1%.

`O=C(NCCN1CCC2(CC1)CNCc1ccccc12)c1ccc2ccccc2c1` was tested. Which remaining activity did it give?
Its remaining activity is 122%.

`O=C1c2ccccc2C(=O)N1CCCN1CCC(c2nc3ccccc3[nH]2)CC1` was tested. Which remaining activity did it give?
The remaining activity was 95.3%.

With `C=CCCCCCCCCC(=O)NCCN1CCC(n2c(=O)[nH]c3ccccc32)CC1` as the compound, how does the remaining activity read?
The remaining activity was 81.3%.

With `O=C(NCCN1CCC(n2c(=O)[nH]c3ccc(F)cc32)CC1)c1ccc(C(F)(F)F)cc1` as the compound, how does the remaining activity read?
Its remaining activity is 19.1% (active).

Which remaining activity does the source give for `C[C@@H](CN1CCC2(CC1)CN(S(C)(=O)=O)c1ccccc12)NC(=O)c1cnc2ccccc2c1` here?
Its remaining activity is 118%.

`Cc1cccc(C(=O)NCCN2CCC(n3c(=O)[nH]c4ccccc43)CC2)n1` was tested. Which remaining activity did it give?
Its remaining activity is 26.7% (active).

Which remaining activity does the source give for `C[C@@H](CN1CCC(n2c(=O)[nH]c3ccccc32)CC1)NC(=O)Cc1cccs1` here?
The remaining activity was 101%.

Which remaining activity does the source give for `O=C(NCCN1CCC(n2c(=O)[nH]c3ccccc32)CC1)N1c2ccccc2Sc2ccccc21` here?
The remaining activity was 89.7%.

For `O=C1c2ccccc2C(=O)N1CCCNCc1ccccn1`, which remaining activity is on record?
The remaining activity was 175%.

With `CC(C(=O)NCCN1CCN(c2ccncc2)CC1)(c1ccccc1)c1ccccc1` as the compound, how does the remaining activity read?
Its remaining activity is 204%.

For `O=C(CCc1ccccc1)NCCN1CCC(n2c(=O)[nH]c3ccccc32)CC1`, which remaining activity is on record?
Its remaining activity is 76.1%.

For `O=C(NCCN1CCC2(CCc3ccccc32)CC1)c1cnc2ccccc2c1`, which remaining activity is on record?
Its remaining activity is 113%.

How did the remaining activity turn out when `O=c1[nH]c2ccccc2n1C1CCN(CCNS(=O)(=O)c2cccc(C(F)(F)F)c2)CC1` was run?
Its remaining activity is 111%.

Which remaining activity does the source give for `C[C@H](CN1CCC2(CC1)CNc1ccccc12)NC(=O)c1cnc2ccccc2c1` here?
The remaining activity was 55%.

`O=C(NCCN1CCC(c2nc3ccccc3[nH]2)CC1)C1CC1c1ccccc1` (configuration not stated) was tested. Which remaining activity did it give?
The remaining activity was 56.9%.

`COc1ccccc1NC(=S)NCCN1CCC(n2c(=O)[nH]c3ccccc32)CC1` was tested. Which remaining activity did it give?
The remaining activity was 152%.

How did the remaining activity turn out when `O=C(NCCN1CCN(c2ccncc2)CC1)c1ccc(F)cc1O` was run?
The remaining activity was 152%.

Which remaining activity does the source give for `O=C(CCc1ccc(F)cc1)NCCN1CCC(n2c(=O)[nH]c3ccccc32)CC1` here?
Its remaining activity is 75.2%.

How did the remaining activity turn out when `CN1CCC2(CCN(CCNC(=O)[C@H]3C[C@@H]3c3ccccc3)CC2)C1=O` was run?
The remaining activity was 107%.
